From PubChem BioAssay AID1851 (National Center for Advancing Translational Sciences (NCATS), 2009)
About 5,800 (36%) of roughly 16,000 compounds were called active. Not shown: some 23% with an inconclusive outcome. This is one part of the list. Values without a mark were called inactive. The call rests on the fitted dose curve; in most records, active means well fitted curve in the direction sought with a large enough effect; inconclusive means small, poorly fitted or top-dose-only effect, or effect the other way; inactive means no such curve, though single readings can be large or run the other way.

What follows are molecules tested against Cytochrome P450 2C19 (Homo sapiens) (UniProt P33261) (assay: Cytochrome panel assay with activity outcomes). Conditions: recombinant CYP, pro-luciferin dealkylation, luminescence, p450-cyp2c19; series mostly up to 57.1 µM; activity, negative = inhibition: at the top concentration.
Chain of Cytochrome P450 2C19 (Homo sapiens) (P33261 whole entry, looked up): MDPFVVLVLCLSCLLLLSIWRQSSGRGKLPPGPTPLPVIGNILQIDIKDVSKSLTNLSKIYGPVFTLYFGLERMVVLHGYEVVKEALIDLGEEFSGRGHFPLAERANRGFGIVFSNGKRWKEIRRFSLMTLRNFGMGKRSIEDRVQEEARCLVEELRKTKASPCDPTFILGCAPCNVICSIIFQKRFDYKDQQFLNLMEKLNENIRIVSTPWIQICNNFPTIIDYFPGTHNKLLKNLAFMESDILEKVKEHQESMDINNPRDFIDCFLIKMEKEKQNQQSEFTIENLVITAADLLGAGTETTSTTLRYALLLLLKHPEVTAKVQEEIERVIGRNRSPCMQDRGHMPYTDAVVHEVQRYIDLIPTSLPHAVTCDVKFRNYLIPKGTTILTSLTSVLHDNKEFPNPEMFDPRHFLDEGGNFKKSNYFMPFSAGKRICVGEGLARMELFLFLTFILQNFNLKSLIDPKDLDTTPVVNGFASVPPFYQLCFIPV
On the % scale 0 is the no-effect control and ±100 the full control effect.

SMILES	activity, negative = inhibition	AC50
COc1cccc(C2=CC(c3ccccc3)n3nnnc3N2)c1 (stereo not drawn)	–	0.158 µM (active)
N#Cc1cccc(NC(=O)N2CCCC3(CCN(C(=O)c4csnn4)CC3)C2)c1	3.09%	–
CN(Cc1ccco1)C(=O)C1CCC(=O)N1Cc1ccc(F)cc1 (stereo not drawn)	–	17.8 µM (active)
c1ccc2cc(-c3csnn3)ccc2c1	–	3.98 µM (active)
S=C(NCCSCc1c(Cl)cccc1Cl)Nc1ccccc1	–	1.41 µM (active)
Clc1ccc(CSc2nnc(-c3sccc3-n3cccc3)o2)cc1	–	1.12 µM (active)
Cc1nc2c(C(=O)N3CCOCC3)cnn2c(C)c1Cc1ccc(Cl)cc1	–	2.24 µM (active)
CCOc1ccc(NC(=O)c2ccc(Br)o2)c([N+](=O)[O-])c1	27%	–
CC(C)(C)NC[C@H](O)COc1cccc2c1CCCC2=O	–	inactive
O=C(c1ccc(Cl)c(Cl)c1)c1cc(-c2ccccn2)c(N2CCOCC2)s1	–	7.94 µM (active)
COc1cc(CNCc2cccs2)cc(Br)c1OC	–	2.51 µM (active)
CCOC(=O)N/N=C1/C[C@@H](O)[C@@H](O)[C@@H]2[C@@H]3C(=O)N(C4CCCCC4)C(=O)[C@H]3CC[C@H]12	9.98% [at 11.4 µM]	–
CCNc1ncc2nc(C)c(=O)n(Cc3cccs3)c2n1	-27.9%	–
O=C(NCCCN1CCc2ccccc2C1)Nc1ccc(Cl)cc1	–	15.8 µM (active)
COCCNc1nc(-c2ccccc2C(F)(F)F)nc2ccccc12	–	20 µM (active)
NC(=S)Nc1cccc2cccnc12	–	inactive
CCCCSc1ccc2nc(-c3ccc(C#N)cc3)cn2c1	–	4.47 µM (active)
CCNc1ncc2nc(C)c(=O)n(Cc3cccc(OC)c3)c2n1	–	10 µM (active)
Cc1ccc(S(=O)(=O)N2CCN(Cc3ccccc3C(F)(F)F)CC2)cc1	–	2.24 µM (active)
Cn1cc(-c2nc3cnc(Oc4ccccc4)nc3n(Cc3cccs3)c2=O)c2ccccc21	-11%	–
CN(C)Cc1ccccc1-c1nccc(NC2CC2)n1	15.1%	–
O=C(c1ccc(Oc2ccc(C(F)(F)F)cn2)cc1)N1CCN(c2ccccc2)CC1	–	10 µM (active)
COc1ccc(Nc2ncc(C(=O)N3CCN(c4ccc(F)cc4)CC3)c3ccccc23)cc1	–	2.24 µM (active)
CC1(C)CC(=O)C(C(c2cccc(O)c2O)C2C(=O)CC(C)(C)CC2=O)C(=O)C1	26% [at 11.4 µM]	–

SMILES	activity, negative = inhibition	AC50
COCCn1c(=O)c(-c2cccs2)nc2cnc(N3CCN(C)CC3)nc21	3.09%	–
Cc1ccc(S(=O)(=O)/N=C(/Nc2c(C)n(C)n(-c3ccccc3)c2=O)c2ccc(Cl)cc2)cc1	-27.9%	–
Cc1nnc(SCC(=O)NCC2CCCCC2)n(N)c1=O	14.4%	–
CCOC(=O)c1cccc(C(=O)OCC)n1	-3.88%	–
C[C@]1(c2ccccc2)OC(C(=O)O)=CC1=O	-35.6%	–
CC1=C(C(=O)Nc2ccccc2F)C(c2ccsc2)C2=C(CC(c3ccccc3)CC2=O)N1 (stereo not drawn)	–	5.01 µM (active)
CCOC(=O)c1c(NC(=O)/C=C/c2ccc3c(c2)OCO3)sc(C)c1C	-10.8%	–
CCCCOC(=O)c1ccc(NC(=S)NC(=O)c2c(Cl)cnn2C)cc1	–	15.8 µM (active)
CCc1cccc2c(C=C(C#N)C#N)cn(CC(=O)N3CCCCC3)c12	52.3%	–
COc1ccc(Oc2ncc3nc(CCc4ccccc4)c(=O)n(C4CC4)c3n2)cc1	–	1.58 µM (active)
O=C(NC(=S)N(CCCCO)C1CCCCC1)c1sc2ccccc2c1Cl	–	7.08 µM (active)
O=C(O)/C(=C/c1c(C(=O)O)[nH]c2cc(Cl)cc(Cl)c12)c1ccccc1	-13.2%	–
CO[C@H]1COC(=O)[C@H]2CCCN2C(=O)C/C=C\[C@@H](C)[C@H](OC)COC(=O)C/C=C\[C@@H]1C	19.4% [at 11.4 µM]	–
CN(C)/C=N/c1ncc(C(=O)c2ccc3ccccc3c2)s1	–	14.1 µM (active)
C[N+]1(CCOc2ccc([N+](=O)[O-])cc2)CCOCC1	-11.9%	–
C[C@H](NC(=O)Cn1cncn1)c1ccccc1	-19.3%	–
COc1ccc(N(CC(=O)Nc2cccc(C)c2)S(=O)(=O)c2c(C)n[nH]c2C)cc1	–	0.794 µM (active)
O=C(CCCCCn1c(=O)[nH]c2ccsc2c1=O)NCc1ccc2c(c1)OCO2	–	10 µM (active)
CN(Cc1ccccc1)S(=O)(=O)c1ccc(OCC(=O)N2CCOCC2)cc1	-58.2%	–
Cc1cccc(N/C(N)=N/c2nc(C)cc(C)n2)c1	-35.4%	–
CCOC(=O)c1c(C)c(C(=O)NCCN2CCOCC2)c(C)n1CC	-10%	–
CN(Cc1ccco1)c1ncnc2ccc(-c3cccnc3)cc12	–	7.94 µM (active)
CCOc1cc(C#N)c(NC(=O)c2cccnc2)cc1OCC	-11.4%	–
CCOc1ccccc1CNCCN1CCOCC1	6.81%	–
